# Screening data (PubChem)
# Pol iota inh – blocks human DNA polymerase iota activity | 1% of 390,000 active | Potency, µM (doses to about 115 µM), actives largely listed as inhibitors | Q9UNA4 | Pol iota fluorescent replication assay, 10 min
#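 Pol iota at 10 nM preincubated 15 min with compounds at room temperature; reaction started with fluorescent substrate, 50 nM final. Fluorescence read kinetically at 0 and 10 min; buffer-only wells as negative control.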
# Pol eta inh-1 – inhibitors of human DNA polymerase eta; recombinant Pol eta, fluorescent DNA replication assay; Potency, µM (top dose mostly 114 µM), hits mostly inhibitors; 1.2% of 390,000 active; AID 588591; Q9Y253
#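 Pol eta at 10 nM preincubated with compounds 15 min at room temperature; reaction started with fluorescent substrate (50 nM final) and read kinetically at 0 and 10 min.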
# PI4K2A block – PI4K2A (human) kinase inhibition | 0.13% of 420,000 active | Q9BTU6 | activity change, negative = inhibition, % at 76.9 µM | AID 1346378 | purified PI4K2A, ADP-Glo luminescence, 1 h; active compounds read low; in the data active = activity change below about -50%; inconclusive = mostly about -30% to -49%
#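 ADP-Glo luminescence measured ADP generated by PI4K2A enzyme (4 ug/mL before mixing) with 1.2 mM PI substrate (pre-mix) and 300 microM ATP (pre-mix). Tris pH7.5 buffer with MgCl2, Triton X-100; 1 h reaction at ambient temperature.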
# PI5P4K alpha inh – PI5P4K alpha (human) kinase inhibition; P48426; PI5P4Kalpha enzyme, ADP-Glo luminescence, 60 min; active compounds read low; max response, %; 1.2% of 330,000 active; AID 652105; active = max response of -50% or lower; inconclusive = between -30% and -50%; inactive = -30% or higher; note: value at the top dose of about 77 µM
# Target sequence (P48426 whole entry, looked up): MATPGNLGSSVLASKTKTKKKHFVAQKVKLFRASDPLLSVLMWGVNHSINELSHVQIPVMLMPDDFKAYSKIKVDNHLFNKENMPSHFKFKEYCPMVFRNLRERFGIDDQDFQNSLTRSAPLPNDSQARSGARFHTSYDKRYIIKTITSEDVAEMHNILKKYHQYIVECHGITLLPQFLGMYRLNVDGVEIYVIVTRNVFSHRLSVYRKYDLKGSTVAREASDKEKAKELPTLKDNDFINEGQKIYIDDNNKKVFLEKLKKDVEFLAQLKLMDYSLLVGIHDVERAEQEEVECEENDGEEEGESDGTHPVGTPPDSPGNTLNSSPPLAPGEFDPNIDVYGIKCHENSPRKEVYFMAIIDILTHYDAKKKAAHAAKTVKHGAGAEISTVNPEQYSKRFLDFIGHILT
#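 Enzyme plus substrate dispensed, test compounds pinned in, then ATP (5 microM final) added. After 60 min at RT, ADP-Glo reagent 1 for 45 min and reagent 2 for 30 min preceded luminescence imaging.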
# Pol beta inh – inhibitors of human DNA polymerase beta. Potency, µM (titrated, usually from 114 µM), usual class: inhibitors. P06746. AID 485314. Pol beta primer extension/strand displacement, fluorescence kinetic. 1.3% of 340,000 active
#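 Kinetic readout of DNA synthesis with strand displacement by Pol beta. Compound and 10 nM enzyme sit 15 min at room temperature; 50 nM substrate starts the reaction, read immediately and at 10 min.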
# Pol kappa inh-1 – blocks human DNA polymerase kappa activity; Q9UBT6; purified Pol kappa, fluorescent DNA synthesis assay, 10 min; 0.53% of 400,000 active; Potency, µM (top dose mostly 107 µM), most hits filed as inhibitors
#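 Inhibition of 10 nM Pol kappa is measured by a fluorescent read-out at 0 and 10 min following addition of 50 nM substrate (final), with a 15-min room-temperature compound preincubation.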
# TbPGK inh – TbPGK inhibition, hit validation | shares compounds with Pol kappa inh-1 | Potency, µM (titrated, usually from 57.5 µM), hits mostly inhibitors | 79% of 500 active | TbPGK coupled GAPDH assay, Kinase-Glo luminescence; note: nearly all actives have a fitted effect of over 65% in size
# Pol iota confirm – Human Pol iota inhibitor confirmatory assay | shares compounds with Pol kappa inh-1 | Pol iota primer extension, TAMRA/BHQ fluorescence | Potency, µM, usual class: inhibitors | 77% of 1,500 active
# GALK inh confirm – galactokinase (human) inhibition, confirmation | 70% of 150 active | shares compounds with Pol eta inh-1 | purified GALK, Kinase-Glo ATP depletion luminescence | AID 2015 | Potency, µM (highest dose often 115 µM), actives largely listed as inhibitors
# Redox cycling – counter-screen for GALK inhibitors: redox cycling H2O2 generation; AID 2035; shares compounds with Pol eta inh-1; Phenol red-HRP H2O2 redox cycling, absorbance 600 nm; 40% of 150 active; Potency, µM (titrated, usually from 115 µM), most hits filed as inhibitors
# HEK293 tox – reduces HEK-293 cell viability in GALK counter-screen | HEK-293 viability, ATP luminescence (CellTiter-Glo), 24/48 h | Potency, µM (top dose mostly 46.1 µM), actives largely listed as inhibitors | 10% of 170 active | shares compounds with Pol eta inh-1
# Pol kappa inh-2 – Pol kappa (human) inhibition, cherry-pick confirmation; shares compounds with Pol eta inh-1; purified Pol-kappa, fluorescent strand-displacement substrate; Potency, µM, most hits filed as inhibitors; 76% of 920 active
# Pol eta inh-2 – Pol eta (human) inhibition, cherry-pick confirmation | shares compounds with Pol eta inh-1 | Pol eta primer extension, TAMRA/BHQ fluorescence, 10 min | 64% of 2,600 active | Potency, µM, actives largely listed as inhibitors | AID 720502
# Hits are given with their value; 0 = inactive; ? = inconclusive; - = no result given. Most compounds without a hit are left out; they make up all but 2.8% or so of the library. Unless noted, calls come from the whole dose curve; as a rule, active = well fitted curve in the direction sought with a large enough effect; inconclusive = small, poorly fitted or top-dose-only effect, or another doubt; inactive = no such curve, though single readings can be large; an effect the other way counts as inactive or inconclusive.
SMILES,Pol iota inh,Pol eta inh-1,PI4K2A block,PI5P4K alpha inh,Pol beta inh,Pol kappa inh-1,Pol iota confirm,Pol eta inh-2,others
CCn1ccc(NS(=O)(=O)c2ccc(N)cc2)nc1=O,-,-,0,-,-,-,-,-,
CCCCCCCCN1C(=O)[C@H](CC(=O)NCC23CC4CC(CC(C4)C2)C3)C[C@@]2(C(=O)OCC)CCC=C12,-,-,0,0,-,-,-,-,
Cc1snc(SCC(=O)c2ccc(F)cc2)c1C#N,0,0,0,0,0,0,-,-,
COc1cc(/C=C(\C#N)c2nc3ccccc3s2)cc([N+](=O)[O-])c1O,?,?,0,-72,40µM,89µM,75,76,
CCN(CC)CCOC(=O)c1ccc(NC(=O)c2nn(-c3ccc(C)cc3)c(=O)c3c2c2ccccc2n3C)cc1,?,79µM,0,-,7.9µM,0,?,?,Pol kappa inh-2=?
CC(=O)Nc1ccc(SCC(c2ccccc2)N2CCN(CC(C)C)CCC2=O)cc1 (stereo not drawn),0,-,-,-,-,0,-,-,
O=C1C2C(C(=O)N1/N=C/c1cc([N+](=O)[O-])c(O)cc1O)C1C=CC2C12CC2 (stereo not drawn),20µM,10µM,0,-74,11µM,50µM,42,30,
COCCN(C(=O)c1cc2c(s1)CCC2)c1c(N)n(CC(C)C)c(=O)[nH]c1=O,20µM,8.9µM,0,?,-,45µM,21,48,Pol kappa inh-2=19
CCOC(=O)[C@]12CCCC=C1N(Cc1ccc(OC)cc1)C(=O)[C@@H]2CC(=O)NCCC(C)C,-,-,0,-,-,-,-,-,
COc1ccc(C(=O)Nc2cccc3cccnc23)cc1OC,0,0,0,-,0,0,-,-,
O=C(O)CC(CCc1ccccc1)OC1OC(CO)C(O)C(O)C1O (stereo not drawn),1.8µM,0.79µM,?,-68,0.71µM,2µM,2.7,11,TbPGK inh=?;GALK inh confirm=53µM;Redox cycling=0;HEK293 tox=0
O=C(CSc1nc(-c2ccco2)nc2cc(=O)[nH]n12)Nc1ccccc1Cl,?,0,0,-,0,0,-,-,
CCc1ccc(S(=O)(=O)/N=C2\C=C(Nc3ccc(C(=O)O)cc3)C(=O)c3ccccc32)cc1,11µM,28µM,0,0,0,0,19,21,GALK inh confirm=?;Redox cycling=12µM;HEK293 tox=11µM;Pol kappa inh-2=?
Cc1ccccc1NS(=O)(=O)c1ccc2[nH]cc(C(=O)NCCc3ccccc3)c(=O)c2c1,?,32µM,0,-,45µM,0,?,48,
O=S(=O)(c1ccc2oc(=S)[nH]c2c1)N1CCCCC1,0,0,0,?,0,0,-,-,
O=C1CC(=O)NC(SCC(=O)Nc2ccccc2[N+](=O)[O-])=N1,2.8µM,5.6µM,0,?,?,40µM,12,6,TbPGK inh=10µM
CC(C)c1ccc[n+](-c2nc([O-])sc2C=O)c1,0,0,0,0,0,0,-,-,
CC1CCC(C(C)C)C(OC(=O)COC(=O)c2ccc(N)cc2)C1 (stereo not drawn),?,?,0,0,0,0,-,-,
